Results filed as inconclusive are left out. A number with no mark means an inactive call. The source made the active and inactive calls. Calls come from the whole dose curve; as a rule, active = well fitted curve in the direction sought with a large enough effect in the repeat runs; inconclusive = weak or mixed curves; inactive = no such curve, though single readings can be large; an effect the other way counts as inactive or inconclusive.

Test [1] can be described thus: qHTS RealTime-Glo MT Cell Viability Assay in HepG2 cells - 40 hour (AID 1224870). Note: nearly all actives have a fitted effect of over 50% in size. Note: potency is the fitted concentration of half-maximal effect. The procedure, abridged: (§1)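 HepG2 cells (600/well) mixed with RealTime-Glo MT reagent, settled 5 h at 37 C/5% CO2 before compound addition. Nonlytic NanoLuc luminescence from viable-cell prosubstrate reduction read repeatedly during 40 h treatment at 37 C.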
A general note: In qHTS, concentration-response curves come from the screen itself.

Test [2] in a line: A CellTox Green Cytotoxicity Assay to monitor cytotoxicity in HEK293 cells - 40 hour (AID 1224871). Note: nearly all actives have a fitted effect of over 45% in size. The method in brief:
(§2)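 Cytotoxicity was tracked continuously in HEK293 cells by a DNA-binding dye excluded from viable cells. Compounds were transferred in DMSO 5 h after seeding; fluorescence was recorded at intervals up to 40 h.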

The nature of test [3]: qHTS RealTime-Glo MT Cell Viability Assay in HEK293 cells - 16 hour (AID 1224872). Note: top concentration of the series differs between compounds; nearly all actives have a fitted effect of over 50% in size. The procedure, abridged: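 HEK293 cells seeded with NanoLuc/prosubstrate reagent, rested 5 h at 37 C, then dosed and kept at 37 C up to 40 h. Nonlytic real-time luminescence from viable cells read at 0, 8, 16, 24, 32 and 40 h.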
Test [4] in a line: qHTS RealTime-Glo MT Cell Viability Assay in HepG2 cells - 8 hour (AID 1224873). Note: nearly all actives have a fitted effect of over 55% in size. The method in brief: as §1
The nature of test [5]: A CellTox Green Cytotoxicity Assay to monitor cytotoxicity in HepG2 cells - 16 hour (AID 1224876). Note: nearly all actives have a fitted effect of over 45% in size. The method in brief:
(§3)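 Real-time, homogeneous cytotoxicity readout: dead-cell DNA staining by CellTox Green in HepG2 monolayers, fluorescence measured at timed intervals up to 40 h of continuous compound exposure.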

The nature of test [6]: qHTS RealTime-Glo MT Cell Viability Assay in HepG2 cells - 32 hour (AID 1224877). Note: nearly all actives have a fitted effect of over 55% in size. The method in brief: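 HepG2 cells (600/well) were dispensed with RealTime-Glo reagents, incubated 5 h at 37 °C, then treated with compounds in DMSO for up to 40 h. Nonlytic NanoLuc luminescence reflecting viable cells was read at each stated time point.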
A short description of test [7]: A CellTox Green Cytotoxicity Assay to monitor cytotoxicity in HepG2 cells - 40 hour (AID 1224879). Note: nearly all actives have a fitted effect of over 40% in size. The method in brief: as §3
The nature of test [8]: qHTS RealTime-Glo MT Cell Viability Assay in HEK293 cells - 40 hour (AID 1224874). Note: nearly all actives have a fitted effect of over 50% in size. To be noted: RealTime-Glo luminescence; max response: stronger effect = lower value. The procedure, abridged: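 Nonlytic bioluminescent viability monitoring. HEK293 at 600 cells/well with reagent; 5 h settle; compound transfer by pintool; plates held at 37 C and read at set time points.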
Test [9] in a line: A CellTox Green Cytotoxicity Assay to monitor cytotoxicity in HEK293 cells - 24 hour (AID 1224875). Note: series mostly up to about 77 µM; nearly all actives have a fitted effect of over 45% in size. The procedure, abridged: as §2
Test [10] is described as follows: A CellTox Green Cytotoxicity Assay to monitor cytotoxicity in HepG2 cells - 24 hour (AID 1224878). Note: nearly all actives have a fitted effect of over 45% in size. The method in brief:
as §3
% is set by controls: 0 for no effect and ±100 for the full control effect.

Consider `CCCCc1ccc(N)cc1`, for which the Potency result in test [1], in [2], in test [3], in test [5], in [6] and in test [7] was “inactive” in each case. The compound was called inactive in test [4].
As to `CC(=O)CCc1ccc(O)cc1`, the Potency result in test [1], in test [2], in [3], in test [9], in test [5] and in test [6] was “inactive” each time. Also, the Potency entry in [10] and in test [7] was “inactive” each time. For the same compound, the max response in [8] is -1.37%.
Turning to `CCCOc1ccccc1-c1nc2n[nH]nc2c(=O)[nH]1`, the Potency result in test [1], in test [2], in test [3], in test [9], in test [5] and in test [6] was “inactive” each time. The Potency entry in [10] and in test [7] was “inactive” each time.
For the compound `CC/C=C\CCCCO`, the Potency entry in test [1], in [2], in test [3], in test [9], in test [5] and in test [6] was “inactive” in each case. Also, the max response in test [8] is 1.83%.
As for `COc1cc(C(=O)N2CCOCC2)cc(OC)c1OC`, the Potency entry in [1], in test [2], in test [9], in test [5], in [6] and in test [10] was “inactive” each time. Moreover, the Potency entry in [7] is “inactive”. The outcome in test [4] was inactive. Besides, the max response in [8] was 11.2%.
`NC(CS)C(=O)O` (stereo not drawn): the Potency entry in test [1], in test [2], in test [3], in test [9], in test [5] and in test [6] was “inactive” in each case. In addition, the Potency entry in test [7] is “inactive”. Moreover, the max response in [8] is 1.35%.
With `CCO[Si](CCCN=C=O)(OCC)OCC`, the Potency entry in test [1], in [2], in test [3], in test [9], in [5] and in [6] was “inactive” in each case. The Potency result in [10] and in [7] was “inactive” in each case. For the same compound, the max response in [8] was 0.0382%.
For `C1COCCO1`, the Potency result in test [1], in test [2], in test [9], in test [5], in test [6] and in test [7] was “inactive” throughout. Also, the result in test [4] was inactive. The max response in [8] is 4.29%.
For the compound `CCCCCCCCN(C)CCCCCCCC`, the Potency result in test [1], in test [2], in test [9], in [5] and in test [6] was “inactive” throughout. In [4], the compound was classed as inactive. For the same compound, in test [8], the max response is 4.39%.
`CCC(C(=O)NC(N)=O)c1ccccc1` (stereo not drawn): the Potency entry in test [1], in test [2], in test [9], in test [6], in test [10] and in [7] was “inactive” in each case. Also, in test [4], the outcome was inactive. The max response in test [8] was 5.63%.
In the case of `N[C@@H](CS)C(=O)O`, the Potency result in test [1], in test [2], in test [3], in [5], in [6] and in test [10] was “inactive” each time. Moreover, the Potency entry in [7] is “inactive”. For the same compound, the max response in test [8] is 9.81%.
With `CCCCCCC(=O)OCC`, the Potency result in [1], in test [2], in test [3], in [9], in [5] and in test [6] was “inactive” each time. Besides, the Potency entry in test [10] and in test [7] was “inactive” in each case. For the same compound, in test [8], the max response was 14.5%.
With `CCCc1ccc(N)cc1`, the Potency result in test [1], in test [2], in test [9], in [5], in test [6] and in test [7] was “inactive” in each case. Also, the compound was classed as inactive in [4]. Besides, in [8], the max response was -1.79%.
For `CCCCCC[C@@H](CCC)C(=O)O`, the Potency entry in [1], in [2], in test [3], in test [9], in [5] and in test [6] was “inactive” each time. Moreover, the Potency entry in [10] and in test [7] was “inactive” in each case. Also, in [8], the max response is 13.8%.
On to `CC(C)COC(=O)C(C)C`, for which the Potency entry in test [1], in test [2], in [3], in test [9], in [5] and in test [6] was “inactive” each time. Besides, the Potency result in test [10] and in test [7] was “inactive” throughout. Besides, the max response in [8] is 3.76%.
In the case of `Cc1c(C)n(CCN(C)C)c2ccc(C(=O)OCCN(C)C)cc12`, the Potency entry in test [1], in test [2], in test [3], in test [5], in test [6] and in test [10] was “inactive” each time. In addition, in [7], the Potency result is “inactive”. Further, the compound was classed as inactive in [4].
Take `CC(C)(O)c1ccccc1`: the Potency entry in [1], in test [2], in [9], in test [5], in test [6] and in test [10] was “inactive” in each case. In addition, the Potency result in test [7] was “inactive”. In addition, the compound was classed as inactive in [4]. In addition, in test [8], the max response was -10.8%.
With `C[N+](C)(C)CC[N+]1(C)Cc2c(Cl)c(Cl)c(Cl)c(Cl)c2C1`, the Potency in test [1] is 23.9 µM (active). For the same compound, the Potency result in [2], in test [3], in test [9], in test [5], in [10] and in [7] was “inactive” throughout. Besides, in test [8], the max response is 7.36%.
Turning to `CSc1ccc(C=O)cc1`, the Potency entry in test [1], in test [2], in test [9], in test [5], in [6] and in [10] was “inactive” in each case. Besides, the Potency result in [7] was “inactive”. Further, the compound was called inactive in [4]. In addition, the max response in test [8] was 0.555%.
Take `CC(C)=CCC/C(C)=C/C(=O)O`: the Potency entry in test [1], in [2], in [3], in test [9], in test [5] and in test [6] was “inactive” throughout. Further, in test [8], the max response is 0.0826%.
With `NC(=S)Nc1cccc2ccccc12`, the results for the activity change, negative = cytotoxic in [1] and in test [6] were -4.8% [at 6.97 µM] and -0.0723% [at 6.97 µM], respectively. The cytotoxicity increase was 0.339% [at 6.97 µM] in test [2], 1.42% [at 6.97 µM] in [5] and 2.43% [at 6.97 µM] in test [7]. In test [4], the viability change, negative = cytotoxic was 2.4% [at 6.97 µM]. Further, in [8], the max response is 16.5%. The activity change in test [9] is 0.127% [at 6.97 µM, stronger effect = higher value]. Also, the cytotoxicity in test [10] is -1.06% [at 6.97 µM].
As to `CC(C)CCCCCCN`, the Potency entry in test [1], in [2], in test [3], in test [9], in [5] and in test [6] was “inactive” throughout. In addition, the Potency entry in test [7] is “inactive”. Besides, the max response in [8] was -7.14%.
Turning to `CCCCCCCCCCCCCCC`, the Potency result in [1], in test [2], in test [3], in test [9], in [5] and in test [6] was “inactive” each time. In addition, the Potency entry in test [7] was “inactive”. Moreover, the max response in [8] was 10.7%.
For the compound `O=c1[nH]c(=O)n([C@H]2O[C@H](CO)[C@@H](O)[C@@H]2O)cc1/C=C\Br`, the Potency entry in test [1], in test [2], in test [3], in test [9], in test [5] and in test [6] was “inactive” in each case. Further, the Potency result in test [10] and in test [7] was “inactive” in each case. In addition, the max response in [8] was 3.79%.

The record behind these values is PubChem BioAssay (Tox21).
